Among the test systems are SR leukemia; RPMI-8226 leukemia; OVCAR-8 ovarian; OVCAR-5 ovarian; OVCAR-4 ovarian; SK-OV-3 ovarian; IGROV1 ovarian; OVCAR-3 ovarian; HS 578T breast; T-47D breast; BT-549 breast; MDA-MB-435 melanoma; SW-620 colon; MCF7 breast; HCT-116 colon; HCC-2998 colon; KM12 colon; NCI/ADR-RES ovarian.
Experiment in all cases: NCI-60 one-dose screen, 48 h (100 = growth as untreated, 0 = no growth, -100 = all killed)
What all share (settings): 10 µM unless noted

Growth data for nine molecules are collected here from PubChem BioAssay (NCI).

This is part of a sample that, as a whole, favours compounds with a hit. Of some 83,000 tested, about 20% had one in any assay.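 Each cell line was grown in a 96-well plate and treated with one concentration of compound for 48 hours. Values below 10 were considered active.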 Values without a mark were called inactive. Calls of active or inactive are those of the source.

As to `CC(=O)c1ccc(Br)c([N+](=O)[O-])c1`, the growth was 94.5% with SR leukemia; 96.6% in the assay on RPMI-8226 leukemia; 107% in the assay with OVCAR-8 ovarian; 119% with OVCAR-5 ovarian; 114% in the assay on OVCAR-4 ovarian; 109% in the assay on SK-OV-3 ovarian. Besides, the growth was 109% with IGROV1 ovarian; 124% with OVCAR-3 ovarian; 90.7% in the assay on HS 578T breast; 104% in the assay on T-47D breast; 99.7% with BT-549 breast; 101% in the assay on MDA-MB-435 melanoma. In addition, the growth was 120% in the assay on SW-620 colon; 94.1% in the assay on MCF7 breast; 96.9% in the assay with HCT-116 colon; 109% in the assay with HCC-2998 colon; 107% with KM12 colon.

For `CC(=O)c1ccc(N2C(=O)c3ccc(Oc4ccccc4)cc3C2=O)cc1`, the growth in the assay on SR leukemia is 119%; in the assay with RPMI-8226 leukemia, 101%; in the assay with OVCAR-8 ovarian it was 114%; with OVCAR-5 ovarian, 103%; in the assay on OVCAR-4 ovarian it was 108%; in the assay with SK-OV-3 ovarian it was 108%. For the same molecule, the growth with IGROV1 ovarian was 108%; with OVCAR-3 ovarian, 107%; with HS 578T breast, 115%; with NCI/ADR-RES ovarian, 105%; in the assay with BT-549 breast, 98.8%; in the assay on MDA-MB-435 melanoma, 96.3%. Also, the growth in the assay with SW-620 colon is 98.8%; with MCF7 breast it was 101%; in the assay on HCT-116 colon, 104%; in the assay with HCC-2998 colon, 99.4%; in the assay with KM12 colon, 95.6%.

For `COc1ncnc2[nH]cc(CN3CCN(c4ccc(F)cc4)CC3)c12`, the growth in the assay on SR leukemia is 105%; in the assay with RPMI-8226 leukemia, 103%; in the assay with OVCAR-8 ovarian, 100%; in the assay with OVCAR-5 ovarian it was 102%; in the assay on OVCAR-4 ovarian, 115%; in the assay on SK-OV-3 ovarian, 104%. The growth in the assay with IGROV1 ovarian is 102%; in the assay with OVCAR-3 ovarian, 114%; in the assay on HS 578T breast it was 97.5%; in the assay on T-47D breast, 104%; with BT-549 breast, 107%; with SW-620 colon it was 108%. Moreover, the growth was 103% in the assay with MCF7 breast, 111% with HCT-116 colon, 104% with HCC-2998 colon and 109% in the assay on KM12 colon.

As to `C[C@@H]1N=C(c2ccc3ccccc3c2)Nc2nc3ccccn3c2C1=O`, the growth in the assay on SR leukemia is 30.5%; with RPMI-8226 leukemia it was 43.8%; in the assay on OVCAR-8 ovarian, 54.4%; with OVCAR-5 ovarian, 90.6%; in the assay with OVCAR-4 ovarian, 74.5%; with SK-OV-3 ovarian it was 40.5%. Moreover, the growth was 32.1% with IGROV1 ovarian; 16.9% in the assay on OVCAR-3 ovarian; 29.3% in the assay on HS 578T breast; 44.5% in the assay with NCI/ADR-RES ovarian; 35.1% in the assay with BT-549 breast; 26.3% with SW-620 colon. Moreover, the growth in the assay with MCF7 breast was 25.2%; in the assay with HCT-116 colon, 18.3%; in the assay with HCC-2998 colon, 77%; in the assay with KM12 colon, 30.3%.

Take `COc1cc(C)c(Cl)cc1C1=NN(c2ccc(S(N)(=O)=O)cc2)C(/C=C/c2ccccc2)C1` (stereo not given): the growth is 66.7% in the assay with SR leukemia; 35.8% with RPMI-8226 leukemia; 31.7% in the assay with OVCAR-8 ovarian; 104% with OVCAR-5 ovarian; 28.1% in the assay with OVCAR-4 ovarian; 88.8% with SK-OV-3 ovarian. The growth was 45.8% with IGROV1 ovarian; 51.7% in the assay with OVCAR-3 ovarian; 86.8% in the assay with HS 578T breast; 17.5% in the assay with T-47D breast; 107% in the assay on BT-549 breast; 62.5% in the assay on MDA-MB-435 melanoma. Also, the growth with SW-620 colon is 43.9%; in the assay on MCF7 breast, 23.3%; with HCT-116 colon, 11.5%; in the assay on HCC-2998 colon it was 74.9%; in the assay on KM12 colon, 34.8%.

`COc1cc(OC)cc(-c2ccc(-c3ccc(C(=N)N)s3)s2)c1`: the growth with SR leukemia was -47.3% (active); in the assay on RPMI-8226 leukemia, -62.9% (active); in the assay with OVCAR-8 ovarian, -58.8% (active); with OVCAR-5 ovarian it was -81% (active); in the assay on OVCAR-4 ovarian it was -54.2% (active); in the assay with SK-OV-3 ovarian, -92.4% (active). In addition, the growth in the assay on IGROV1 ovarian is -67.2% (active); in the assay on OVCAR-3 ovarian, -42.9% (active); in the assay with HS 578T breast it was -40.4% (active); in the assay on NCI/ADR-RES ovarian, -58% (active); in the assay with T-47D breast it was -70.2% (active); in the assay with MDA-MB-435 melanoma, -81.9% (active). Also, the growth is -69.2% (active) with SW-620 colon; -72.8% (active) with MCF7 breast; -73.5% (active) in the assay on HCT-116 colon; -71.7% (active) in the assay with HCC-2998 colon; -73.3% (active) with KM12 colon.

As for `COc1ccc(C(=O)O)cc1.[Ag]`, the growth was 60.1% in the assay on SR leukemia; 103% in the assay on RPMI-8226 leukemia; 105% with OVCAR-8 ovarian; 104% in the assay with OVCAR-5 ovarian; 117% in the assay with OVCAR-4 ovarian; 114% in the assay on SK-OV-3 ovarian. For the same molecule, the growth in the assay with IGROV1 ovarian was 110%; in the assay with OVCAR-3 ovarian, 99.7%; with HS 578T breast, 96.1%; in the assay with NCI/ADR-RES ovarian it was 99.5%; in the assay with T-47D breast, 92.6%; with MDA-MB-435 melanoma it was 95.3%. Also, the growth is -61.9% (active) in the assay with SW-620 colon; 100% with MCF7 breast; 94.5% with HCT-116 colon; 104% in the assay on HCC-2998 colon; 87% in the assay on KM12 colon.

As to `O=C1Nc2ccc(Br)cc2/C1=N/c1nc(-c2ccccc2)cs1`, the growth in the assay with SR leukemia was 85.2%; in the assay on RPMI-8226 leukemia, 75.6%; with OVCAR-8 ovarian, 89.1%; in the assay with OVCAR-5 ovarian, 108%; with OVCAR-4 ovarian, 80.5%; with SK-OV-3 ovarian, 60.7%. Also, the growth was 84% in the assay on IGROV1 ovarian; 75% with OVCAR-3 ovarian; 90.3% with HS 578T breast; 103% in the assay on NCI/ADR-RES ovarian; 58.9% in the assay on T-47D breast; 73.2% in the assay on BT-549 breast. Further, the growth was 88.6% in the assay with SW-620 colon; 67.4% with MCF7 breast; 75.6% in the assay with HCT-116 colon; 109% in the assay with HCC-2998 colon; 88.3% in the assay on KM12 colon.

In the case of `CCCCCCCC/C=C\CCCCCCCC(=O)OCCCCCC`, the growth in the assay with SR leukemia is 105%; in the assay with RPMI-8226 leukemia it was 104%; in the assay with OVCAR-8 ovarian it was 100%; in the assay on OVCAR-5 ovarian it was 117%; in the assay on OVCAR-4 ovarian, 113%; in the assay with SK-OV-3 ovarian, 99.3%. Besides, the growth is 108% in the assay on IGROV1 ovarian; 113% in the assay on OVCAR-3 ovarian; 105% in the assay on HS 578T breast; 102% in the assay on T-47D breast; 114% in the assay with BT-549 breast; 106% in the assay with SW-620 colon. In addition, the growth is 105% in the assay on MCF7 breast, 100% in the assay with HCT-116 colon, 107% in the assay with HCC-2998 colon and 102% in the assay on KM12 colon.
